From PubChem BioAssay
HCV inh = blocks hepatitis C virus | Huh7.5.1 HCVcc-Cre infection, luciferase reporter, 44 h | Potency, µM (series often up to 41.8 µM), actives largely listed as inhibitors | hit rate 3.4% among 340,000
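Cells (1,000/well) were plated 4 h before compound, then infected with HCVcc-Cre virus (~0.5 moi). After 44 h further culture, infection was read as luciferase luminescence following a 15 min substrate incubation at room temperature.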
HCMV inh = human cytomegalovirus inhibition. HFF cells, HCMV-luciferase reporter, 72 h; active compounds read low. activity change, negative = inhibition, % at 57.5 µM. hit rate 4.5% among 410,000; in the data active = activity change below about -60%; inconclusive = no clear call, values can overlap the other calls; inactive = above about -39%
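After 16 h attachment at 37C, HFF cells received test compound and HCMV-luciferase (1 PFU/cell); reporter luminescence read 72 h later, data normalized against buffer-only and known inhibitor Salinomycin.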
Pf growth 96h = P. falciparum growth inhibition at 96 hours | Potency, µM (series often up to 28.7 µM), most hits filed as inhibitors | hit rate 6.9% among 320,000 | P. falciparum luciferase reporter growth, 96 h
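Two-generation exposure (96 h) targets delayed-death phenotype. Reporter parasites carrying integrated firefly luciferase, in red cells at 2% hematocrit and 0.05% parasitemia final, kept at 37 C, 5% CO2; luminescence loss indicates inhibition.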
LASV entry inh = inhibitors of Lassa virus binding or cell entry; Lassa virus pseudotype entry inhibition, cell reporter; Potency, µM (doses to about 37.9 µM), actives largely listed as inhibitors; hit rate 1.2% among 300,000; AID 540256; calls by dose curve; tested in HEK293 cells; also: nearly all actives have a fitted effect of over 50% in size
MARV entry inh = Marburg virus entry inhibition; Marburg virus pseudotyped entry inhibition, cell reporter; Potency, µM (titrated, usually from 37.8 µM), most hits filed as inhibitors; hit rate 1.8% among 300,000; calls by dose curve; tested in HEK293 cells
Pf growth 48h = P. falciparum growth inhibition at 48 hours (one generation); P. falciparum luciferase growth in erythrocytes, 48 h; Potency, µM (titrated, usually from 28.7 µM), usual class: inhibitors; hit rate 5.9% among 310,000
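Read-out is firefly luciferase luminescence from an integrated reporter in P. falciparum, so falling signal marks reduced parasite growth. Infected erythrocytes were at 2% hematocrit and 0.1% parasitemia (final) in Albumax-supplemented RPMI 1640.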
Numbers stand for hits; 0 = inactive; ? = inconclusive; - = not tested or not shown; ! = not confirmed by another sample. Shown are actives, neighbours in structure and some others; about 14% of the full set was active somewhere. Unless noted, calls follow the shape of the dose curve; as a rule, active = well fitted inhibition curve with a large enough effect; inconclusive = small, poorly fitted or top-dose-only effect, or another doubt; inactive = no such curve, though single readings can be large or run the other way.

SMILES	HCV inh	HCMV inh	Pf growth 96h	LASV entry inh	MARV entry inh	Pf growth 48h
COCCN(Cc1ccccc1)C(=O)C1CCN(S(=O)(=O)c2ccc3c(c2)OCCO3)CC1	0	0	11.7µM	-	-	?
CCC(C(=O)Nc1ccc(C)c(Cl)c1)n1c(=O)c(-c2ccccc2NC(C)=O)nc2ccccc21 (stereo not drawn)	-	-96.6	-	0	0	-
O=C(Nc1cccc(-c2cnc3ccccc3n2)c1)c1cccc(NC(=O)c2ccco2)c1	10µM	0	-	?	12µM	-
C/C(=N\OCc1ccc(C#N)cc1)c1cc2ccccc2o1	?	?	0	0	?	0
O=c1[nH]c(Cc2ccccc2Cl)nc2ccccc12	0	0	9.3µM	0	0	0
COC(=O)c1[nH]c2c(c1C)C(=O)CC(c1cc(OC)c(OC)c(OC)c1)C2 (stereo not drawn)	10µM	-73.5	0	-	-	?
Cc1ccnc(NC(=O)CS(=O)(=O)c2ccccc2)c1	0	0	0	0	?	0
Cc1ccc2ncnc(NCCCCCC(=O)O)c2c1	0	0	0	0	0	0
N=c1c(C(=O)NC2CCCCC2)cc2c(=O)n3ccccc3nc2n1Cc1ccccc1	11µM	?	5.9µM	-	-	?
O=C(c1c(F)cccc1F)N1CCCC(c2nc(-c3cccs3)no2)C1 (stereo not drawn)	0	0	8.3µM	?	?	0
CCS(=O)(=O)N1CCC(C(=O)NC2CCCCCCC2)CC1	0	0	0	?	0	0
CC(=O)Nc1ccc(CN2CCn3c(nnc3C(=O)NCC3CC3)C2)cc1	-	0	-	-	-	-
O=C(O)CNC(=O)c1ccccc1I	-	0	0	-	-	0
COc1ccc(NC(=O)CCCCCN2C(=O)CCC2=O)cc1Cl	-	0	0	0	0	-
COc1ccc(-c2nc(Cn3c(SCc4ccccc4F)nc4cccnc43)c(C)o2)cc1	-	0	-	?	-	-
Oc1ccc(/C=N/Nc2ccc(C(F)(F)F)cn2)c(O)c1	-	-94	0	-	-	?
CCCCCCOC(=O)CCn1[nH]c(=O)c2ccccc2c1=O	0	0	0	?	0	?
Cc1ccc(CNC(=O)C2CCC(CNS(=O)(=O)c3ccc4c(c3)CCCC(=O)N4)CC2)cc1 (stereo not drawn)	-	0	-	0	-	-
CCCc1nc2ccccc2n1C(C(=O)NC(C)(C)C)C1CC1 (stereo not drawn)	-	0	-	-	-	-
O=c1c(C=NCCN2CCNCC2)c(O)n(C2CCCCC2)c(=O)n1C1CCCCC1	?	-	?	0	21µM	13µM
Cc1cc(C)c(NC(=O)CSc2nc3c([nH]c4ccccc43)c(=O)n2C)c(C)c1	-	0	-	0	-	-
CN(CCc1ccccn1)C(=O)CCC1CCCN(C(=O)c2ccsc2)C1 (stereo not drawn)	0	0	10µM	0	0	0
CCn1cc(C(=O)NC2CCCc3c2cnn3-c2cccc(C)c2C)cn1 (stereo not drawn)	-	-99	?	-	-	0
Cc1ccc(-c2cc(C(=O)Nc3cc(C)on3)c3ccccc3n2)c(C)c1	0	0	?	0	0	?
Cc1ccc(Nc2nc(N)nc(CSc3nc4ccccc4s3)n2)cc1	?	-91!	0	?	?	0
SMILES	HCV inh	HCMV inh	Pf growth 96h	LASV entry inh	MARV entry inh	Pf growth 48h
Cc1ccc(S(=O)(=O)/N=C2/C=C(Sc3ncn[nH]3)C(=O)c3ccccc32)c(C)c1	?	-	0	4.11µM	?	2.08µM
CC(=O)N1c2c(cc(Br)cc2S(=O)(=O)N2CCN(c3cc(C)ccc3C)CC2)CC1C (stereo not drawn)	-	0	-	?	0	-
Cc1nc2c3ccccc3nc(NNC(=O)CCC(=O)NC(C)C)n2n1	0	0	6.6µM	0	0	0
C#CCN1C=CC(=O)[C@@H](O)[C@H]1c1ccccc1Br	5.62µM	0	-	-	-	-
CCC(C)(C)C1CCC2(CC1)NC(=O)N(CC(=O)N(C)Cc1ccc3c(c1)OCCO3)C2=O (stereo not drawn)	12.6µM	?	0	-	-	?
O=Nc1ccccn1	-	0	-	-	-	-
Cc1cccc2c(C(=O)O)cc(-c3cccnc3)nc12	0	0	0	0	0	0
O=C(N/N=C/c1ccc([N+](=O)[O-])o1)c1cn2ccc3ccccc3c2n1	0	0	?	0	0	1.3µM
CCn1cc(/C=C(\NC(=O)c2ccc(OC)cc2)C(=O)N2CCOCC2)c2ccccc21	0	0	?	-	-	?
CCn1c(Cc2ccccc2)n[nH]c1=S	0	0	0	-	-	0
COC(=O)N[C@@H](c1ccco1)C(C(C)=O)C(=O)OC (stereo partly drawn)	-	-	-	?	0	-
COc1ccc(OC)c(CN2CCN(CCCc3ccccc3)C(CCO)C2)c1 (stereo not drawn)	0	-102.1	?	-	-	0
O=Cc1ccc(N2Cc3ccccc3C2)cc1	0	0	?	?	1.3µM	0
O=C(c1ccccc1)c1ccc(NCCCn2ccnc2)c([N+](=O)[O-])c1	35µM	?	12µM	?	?	?
Cn1c(=O)c2c(O)cc(=O)n(-c3ccccc3)c2n(C)c1=O	0	0	0	0	0	0
Cc1ccc(S(=O)(=O)N(C)c2cc(S(=O)(=O)N3CCC(C)CC3)c(C)cc2C)cc1	10µM	?	11.7µM	?	?	10.4µM
O=C(O)CSc1ncnc2sc3c(c12)CCC3	0	0	0	0	0	0
Cc1nn2c(=O)cc(COC(=O)COc3ccc(F)cc3)nc2s1	-	0	-	0	-	-
COCCNC(=O)C1CCCN(S(=O)(=O)c2ccc3c(ccn3C)c2)C1 (stereo not drawn)	-	0	-	0	-	-
Cc1c(CCO)sc[n+]1CC(=O)OCCC12CC3CC(CC(C3)C1)C2	0	?	1µM	0	?	5.2µM
Cc1sc(NC(=O)c2ccccc2)c(C(=O)NCCN(C)C)c1C	?	0	0	0	20.6µM	0
Cc1ccc(NC(=O)C2(C)CCN2C(=O)Cc2ccc(-c3ccccc3)cc2)cc1 (stereo not drawn)	-	-63	-	-	-	-
COc1ccc(O)c(C(=O)c2cc(C#N)c(=O)n(-c3ccc(Cl)cc3)c2)c1	?	0	5.9µM	-	-	7.4µM
CC(C)Oc1ccc(C(=O)Nc2ccccc2N2CCOCC2)cc1	0	0	0	-	-	?
COc1ccc(CNC(=O)C2CCN(C(=O)[C@@H](CC(C)C)NC(=O)OC(C)(C)C)CC2)cc1	-	0	0	-	0	9.28µM
SMILES	HCV inh	HCMV inh	Pf growth 96h	LASV entry inh	MARV entry inh	Pf growth 48h
Cc1ccc(-c2cc(-c3ccc4c(c3)OCO4)c(C#N)c(N)n2)o1	?	0	-	?	?	?
Cc1ccc(-c2csc(NC(=O)C[n+]3cc(-c4ccccc4)n4c3CCC4)n2)cc1	2µM	0	?	?	?	?
CCOC(=O)N1CCN(C(=O)c2ccc3c(=O)n(CCc4ccccc4)c(=S)[nH]c3c2)CC1	0	0	8.3µM	0	0	?
COc1cccc(NC(=O)Cn2c(=O)n(-c3ccccc3)c(=O)c3oc4ccccc4c32)c1	0	-67.9	0	?	?	0
Cc1nc2c(C(=O)NCCc3ccc(Cl)cc3)cnn2c(C)c1Cc1ccc(F)cc1	-	0	-	0	-	-
COc1cc2c(cc1OC)C1C/C(=N\O)C(CC(C)C)CN1CC2 (stereo not drawn)	0	0	0	0	0	0
